# KB-3-1 tox – qHTS assay for MDR1-selective chemotherapeutics: Primary screen using the parental adenocarcinoma cell KB-3-1; AID 1347075, 2019; KB-3-1 viability, CellTiter-Glo ATP luminescence, 72 h; 1.4% of 400,000 active; Potency, µM (highest dose often 46.1 µM), usual class: cytotoxic; further: nearly all actives have a fitted effect of over 60% in size
#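 72 h, 37 °C compound treatment of KB-3-1 parental cells; CellTiter-Glo added, 10 min, luminescence read. Data corrected against DMSO-only plates and normalized before curve fitting.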
# KB-V1 MDR tox – qHTS assay for MDR1-selective chemotherapeutics: Primary screen using the drug-selected MDR subline cells KB-V1; 3.4% of 400,000 active; Potency, µM (titrated, usually from 46.1 µM), most hits filed as cytotoxic; AID 1347076, 2019; KB-V1 MDR cells viability, CellTiter-Glo, 72 h; further: nearly all actives have a fitted effect of over 60% in size
#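 KB-V1, DMEM (no phenol red) + 10% FBS; cpd pin-transferred, titration series; 72 h, 37 degrees C; CellTiter-Glo, luminescence. Data normalized, curve-fit.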
# RGS4 inhibitor – Inhibitors of Regulator of G Protein Signaling (RGS) 4: qHTS | 0.039% of 390,000 active | Transcreener GDP fluorescence polarization, RGS4-accelerated GTP hydrolysis | Potency, µM (series often up to 114 µM), actives largely listed as inhibitors | Regulator of G-protein signaling 4 (Homo sapiens), P49798; further: nearly all actives have a fitted effect of over 75% in size
# Target sequence (P49798 whole entry, looked up): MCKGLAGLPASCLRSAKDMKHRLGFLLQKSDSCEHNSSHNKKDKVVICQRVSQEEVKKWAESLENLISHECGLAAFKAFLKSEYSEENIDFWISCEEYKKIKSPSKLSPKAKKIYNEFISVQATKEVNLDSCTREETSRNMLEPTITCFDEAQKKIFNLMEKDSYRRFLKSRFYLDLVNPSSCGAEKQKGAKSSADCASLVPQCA
#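 MLSMR compounds (23 nl, pin-transferred) preincubated 10 min at room temperature with a 500nM (2x) first reagent, then RGS4 at 900nM (2x) plus Transcreener GDP mix added; fluorescence polarization (620/688 nm) read before and after 90 min at 30 °C.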
# SW480 rerep – A quantitative high throughput screen for small molecules that induce DNA re-replication in SW480 colon adenocarcinoma cells. SW480 DNA re-replication, Hoechst DNA content imaging, 48 h. Potency, µM (series often up to 46.1 µM), most hits filed as activators. 1.8% of 340,000 active; further: nearly all actives have a fitted effect of over 55% in size
#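 Compounds, transferred as 23 nL by pin tool, were incubated with cells for 48 hr; DNA content per nucleus was then quantified by Hoechst staining and fluorescence plate imaging.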
# MCF10A rereplic – A quantitative high throughput screen for small molecules that induce DNA re-replication in MCF 10a normal breast cells | MCF 10A DNA re-replication, Hoechst nuclear intensity, 48 h | Potency, µM (titrated, usually from 46.1 µM), actives largely listed as activators | 2.9% of 350,000 active | AID 624296, 2012; further: nearly all actives have a fitted effect of over 50% in size
# TSG101-PTAP inh – qHTS Assay for Iinhibitors of HIV-1 Budding by Blocking the Interaction of PTAP/TSG101; Tumor susceptibility gene 101 protein (Homo sapiens), Q99816; Fluorescence polarization, FITC-PTAP peptide / Tsg101 binding; Potency, µM (doses to about 115 µM), most hits filed as inhibitors; 340,000 tested, under 10 active; AID 493005, 2010; active means well fitted inhibition curve with a large enough effect in the main read-out, with a control signal flat, not every such curve was filed as active; inconclusive means small, poorly fitted or top-dose-only effect, or effect the other way, or a change in a side signal; inactive means no such curve, though single readings can be large or run the other way
# Target sequence (Q99816 whole entry, looked up): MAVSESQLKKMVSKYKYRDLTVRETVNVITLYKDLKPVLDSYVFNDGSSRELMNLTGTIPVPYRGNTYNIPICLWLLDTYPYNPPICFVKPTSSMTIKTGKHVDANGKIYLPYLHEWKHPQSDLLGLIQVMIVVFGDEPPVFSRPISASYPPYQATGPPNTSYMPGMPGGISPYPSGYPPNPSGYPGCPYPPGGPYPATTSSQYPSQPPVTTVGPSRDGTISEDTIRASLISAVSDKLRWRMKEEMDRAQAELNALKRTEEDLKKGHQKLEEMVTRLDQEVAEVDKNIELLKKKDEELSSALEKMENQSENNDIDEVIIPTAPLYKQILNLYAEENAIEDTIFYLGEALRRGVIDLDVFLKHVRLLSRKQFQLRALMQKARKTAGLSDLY
#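 Fluorescence polarization binding of Tsg101 binding domain (10 uM final) to FITC-labeled PTAP peptide (50 nM final) in HEPES pH 7.5 buffer with NaCl, Tween 20, EDTA, TCEP. Compounds added before peptide; binding 20 min at RT.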
# A number is an active result; - = inactive; ? = inconclusive; . = no result given; [ ] = another dose, or the depositor's remark. A selection: hits, their analogues and other compounds. The true share with any hit is near 6.6%. Unless noted, the call rests on the fitted dose curve; in most records, active means well fitted curve in the direction sought with a large enough effect; inconclusive means small, poorly fitted or top-dose-only effect, or another doubt; inactive means no such curve, though single readings can be large; an effect the other way counts as inactive or inconclusive.
SMILES,KB-3-1 tox,KB-V1 MDR tox,RGS4 inhibitor,SW480 rerep,MCF10A rereplic,TSG101-PTAP inh
CN(c1ccccc1)S(=O)(=O)c1cccc(NC(=O)c2ccc(Cl)c([N+](=O)[O-])c2)c1,21µM,16µM,-,-,?,-
COc1ccc(CN2C(=O)CCC2(C)C(=O)NC2CCCCC2)c(OC)c1 (configuration not stated),-,21µM,-,-,-,-
COC(=O)C[C@H]1c2ccccc2S(=O)(=O)N1c1ccc(N(C)C)cc1,-,?,.,.,.,.
COc1ccc(C2CC(=O)N(Cc3ccc(F)cc3)c3ccccc3S2)cc1OC (configuration not stated),?,16µM,-,.,.,.
Cc1cccc(OCC(=O)Nc2nonc2-c2ccc(Br)cc2)c1C,-,-,-,.,.,.
COc1ccc(CCNC(=O)c2c(C)nc3ccccn23)cc1OC,-,-,-,-,-,-
Cc1nc([N+](=O)[O-])c(Br)n1CC(=O)c1ccc(Cl)cc1,18.4µM,?,-,?,14.6µM,-
O=C(c1cc(-c2ccncc2)nc2ccccc12)N1CCN(c2ccccn2)CC1,13µM,?,-,18µM,10µM,-
CCCNC(=O)CSc1nc2ccccc2nc1Cc1ccc(Cl)cc1,-,-,-,.,.,.
CCCCN(CC)C(=O)CSc1nc2ccccc2c(=O)n1Cc1ccco1,-,-,-,.,.,.
Cc1ccc(Cl)cc1N1CCN(C(=O)CCCn2c(=O)c3cccn3c3cccnc32)CC1,-,?,-,?,16µM,-
COc1cc([N+](=O)[O-])ccc1NC(=O)N1CCC2(CC1)Nc1ccccc1-n1cccc12,-,-,-,.,.,.
Clc1ccccc1CSc1nnc(-c2ccncc2)o1,-,-,-,-,-,-
O=C(O)CSc1nc(-c2ccc(Cl)cc2)nc2c1oc1ccccc12,-,-,-,-,23µM,-
CCOc1ccc(NC(=O)c2ccc(NC(=O)N3CCSc4ncccc43)cc2)cc1,-,-,-,.,.,.
CCCN1CCN(c2ncc3c(n2)CCN(Cc2ccc(OC)c(OC)c2OC)C3)CC1,-,-,-,.,.,.
O=C(O)c1ccc(-c2ccc(/C=C3\NC(=O)N(Cc4ccc(Cl)cc4)C3=O)o2)cc1,-,-,-,10.3µM,2.06µM,-
Cc1cc2ccccc2n1CCNC(=O)C1CCCC1,-,18.4µM,-,-,-,-
CCCCN(CCCC)CCNC(=O)Cn1nc(CC)n2c(cc3sccc32)c1=O,-,-,-,.,.,.
CCOC(=O)C1=C(C)NC(SCC(N)=O)=C(C#N)C1c1cccs1 (configuration not stated),?,-,-,-,-,-
Cc1ccc(N=C2NC(=O)/C(=C/c3cccs3)S2)cc1C,-,?,-,-,16µM,-
O=c1[nH]c(=O)n([C@H]2C[C@@H](O)[C@@H](CO)O2)cc1C=CBr,.,.,-,.,.,.
COc1ccc(C2CC(=O)N(Cc3ccc(F)cc3)c3ccccc3S2)cc1 (configuration not stated),?,15µM,-,.,.,.
COc1ccc(OCCCc2c(C)n[nH]c2C)cc1,-,-,-,-,-,-
CCCCn1c(N)c(N(CC(C)C)C(=O)c2ccc(-c3ccc(Cl)cc3)o2)c(=O)[nH]c1=O,?,?,-,-,23µM,-
SMILES,KB-3-1 tox,KB-V1 MDR tox,RGS4 inhibitor,SW480 rerep,MCF10A rereplic,TSG101-PTAP inh
CN(C)Cc1c(O)ccc2c(-c3ccccc3)cc(=O)oc12,-,-,-,-,-,-
Cc1ccc2sc(N(CCCN(C)C)C(=O)c3ccc(Br)s3)nc2c1C,?,?,-,-,13µM,-
O=C(NCc1nnnn1-c1ccc(F)cc1)c1ccc2ccccc2c1,-,-,.,.,.,.
COc1ccc(NCc2nnc(SCC(=O)c3ccc(OC)cc3)o2)cc1,-,?,?,?,?,-
CC1(C)c2[nH]c3ccccc3c2C[C@@H]2C(=O)N(Cc3ccccc3)C(=O)N21,-,?,-,?,23.1µM,-
Cn1c(NCc2ccco2)nc2c1c(=O)n(Cc1ccc(Cl)cc1)c(=O)n2C,?,?,-,-,?,-
Cc1nc2sc3c(NCc4ccco4)ncnc3c2c2c1COC(C)(C)C2,?,18µM,-,?,?,-
Cc1ccc(-c2cc(C(=O)N(C)Cc3cnn(C)c3C)c3cc(Br)ccc3n2)cc1,?,?,-,-,16.4µM,-
COc1ccc(Cl)cc1-c1nc(-c2ccc(NC(=O)c3ccncc3)cc2)no1,-,-,-,-,-,-
CC(C)Oc1ccc(CNC(=O)c2ccc3nc(Cc4ccccc4)oc3c2)cc1,-,-,-,.,.,.
Cc1nc(SCC(=O)Nc2nc3ccccc3s2)c(C#N)c(C)c1C,?,-,-,5.8µM,6.51µM,-
COc1cccc(CN(C)C(=O)CSc2nc3ccccc3[nH]2)c1OC,-,16.4µM,-,-,-,-
CC(C)COc1ccc(C(=O)N2CCC(c3nc4ccccc4s3)CC2)cc1,-,-,-,.,.,.
COc1ccc2nc(SCC(=O)Nc3ccccc3C)[nH]c2c1,-,15µM,-,-,-,-
CCOc1ccc(NC(=O)C2CCN(S(=O)(=O)c3cccs3)CC2)cc1,?,?,-,-,-,-
COCCNc1nc(NCc2cc(-c3ccc(OC)cc3)no2)c2sccc2n1,?,18µM,.,.,.,.
COc1ccc(-c2nc3scc(-c4ccccc4)n3n2)cc1,?,18µM,-,?,-,-
Cc1ccc(C(=O)NNC(=O)c2cccc(Br)c2)cc1,-,-,-,-[1.84 µM],-,-
Nc1sc(Cc2ccccc2)cc1C(=O)c1c(-c2ccccc2)[nH]c2ccccc12,5.8µM,13µM,.,.,.,.
COc1cccc(NC(=O)C2CCC(CNS(=O)(=O)c3ccc4c(c3)CCCC(=O)N4)CC2)c1 (configuration not stated),-,-,-,.,.,.
CC(C)Cc1nc2sc3c(NCc4ccco4)ncnc3c2c2c1COC(C)(C)C2,-,-,-,-,?,-

# Screens (PubChem BioAssay)
